According to PubChem BioAssay AID1159580 (chemical genetic matrix, 2015):
About 2,000 (36%) of roughly 5,500 compounds were called active. Not shown: some 18% with an inconclusive outcome. Rule as the data show it: active = normalized growth mostly below about 0.91 (no sharp cut-off); inconclusive = no clear call, values can overlap the other calls; inactive = mostly above about 0.92. The list shows a part of the results.

Experiment: chemical genetic growth profiling, strain panel (AID 1159580);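 also: tested at 20 µM; growth read once vehicle control cultures reached saturation at 30 °C; 1 = growth at the plate median or of vehicle wells; lower values mean less growth of the strain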
Conditions: growth OD

Measured: normalized growth

COc1ccc(C2Sc3ccccc3N(CCN(C)C)C(=O)C2OC(C)=O)cc1 (stereo not given)
inactive: S. cerevisiae deletion strains, locus YKL009W, strain mrt4, stronger effect = lower value 1.04 | S. cerevisiae deletion strains, locus YKL068W, stronger effect = lower value 1.02 | S. cerevisiae deletion strains, locus YKL085W, strain MDH1 (second series), stronger effect = lower value 1.03 | S. cerevisiae deletion strains, locus YKL085W, strain MDH1, stronger effect = lower value 1.03 | S. cerevisiae deletion strains, locus YKL160W, strain elf1, stronger effect = lower value 0.972 | S. cerevisiae deletion strains, locus YKL190W, strain CNB1, stronger effect = lower value 0.994 | S. cerevisiae deletion strains, locus YKR001C, strain vps1, stronger effect = lower value 1.04 | S. cerevisiae deletion strains, locus YKR026C, strain gcn3, stronger effect = lower value 0.931 | S. cerevisiae deletion strains, locus YKR091W, strain srl3, stronger effect = lower value 0.983 | S. cerevisiae deletion strains, locus YLL001W, strain dnm1, stronger effect = lower value 0.944 | S. cerevisiae deletion strains, locus YLL026W, stronger effect = lower value 0.983 | S. cerevisiae deletion strains, locus YLL041C, strain sdh2, stronger effect = lower value 0.956 | S. cerevisiae deletion strains, locus YLR027C, strain aat2, stronger effect = lower value 0.974 | S. cerevisiae deletion strains, locus YLR039C, strain RIC1, stronger effect = lower value 1.04 | S. cerevisiae deletion strains, locus YLR058C, strain SHM2, stronger effect = lower value 1.01 | S. cerevisiae deletion strains, locus YLR102C, strain apc9, stronger effect = lower value 1.04 | S. cerevisiae deletion strains, locus YLR113W, strain HOG1, stronger effect = lower value 1.01 | S. cerevisiae deletion strains, locus YLR221C, strain rsa3, stronger effect = lower value 0.989 | S. cerevisiae deletion strains, locus YLR258W, strain gsy2, stronger effect = lower value 0.974 | S. cerevisiae deletion strains, locus YLR262C, strain YPT6 (second series), stronger effect = lower value 0.977 | S. cerevisiae deletion strains, locus YLR262C, strain YPT6, stronger effect = lower value 1.04 | S. cerevisiae deletion strains, locus YLR268W, strain sec22, stronger effect = lower value 1.03 | S. cerevisiae deletion strains, locus YLR320W, strain mms22, stronger effect = lower value 1.02 | S. cerevisiae deletion strains, locus YLR330W, strain CHS5, stronger effect = lower value 1.01 | S. cerevisiae deletion strains, locus YLR342W, strain FKS1 (second series), stronger effect = lower value 1.02 | S. cerevisiae deletion strains, locus YLR342W, strain FKS1, stronger effect = lower value 0.979 | S. cerevisiae deletion strains, locus YLR357W, strain rsc2, stronger effect = lower value 0.922 | S. cerevisiae deletion strains, locus YLR370C, strain arc18, stronger effect = lower value 0.973 | S. cerevisiae deletion strains, locus YLR371W, strain rom2, stronger effect = lower value 1.03 | S. cerevisiae deletion strains, locus YLR384C, strain iki3, stronger effect = lower value 0.941 | S. cerevisiae deletion strains, locus YLR418C, strain cdc73, stronger effect = lower value 1.06 | S. cerevisiae deletion strains, locus YML016C, strain PPZ1, stronger effect = lower value 1.01 | S. cerevisiae deletion strains, locus YML032C, strain rad52, stronger effect = lower value 1.06 | S. cerevisiae deletion strains, locus YML120C, strain ndi1, stronger effect = lower value 0.982 | S. cerevisiae deletion strains, locus YML124C, strain tub3, stronger effect = lower value 1.03 | S. cerevisiae deletion strains, locus YMR058W, strain fet3, stronger effect = lower value 0.986 | S. cerevisiae deletion strains, locus YMR078C, strain ctf18, stronger effect = lower value 1.04 | S. cerevisiae deletion strains, locus YMR125W, strain sto1, stronger effect = lower value 0.896 | S. cerevisiae deletion strains, locus YMR129W, stronger effect = lower value 0.975 | S. cerevisiae deletion strains, locus YMR205C, strain PFK2, stronger effect = lower value 0.98 | S. cerevisiae deletion strains, locus YMR223W, strain ubp8, stronger effect = lower value 1.04 | S. cerevisiae deletion strains, locus YMR231W, strain pep5, stronger effect = lower value 0.965 | S. cerevisiae deletion strains, locus YMR263W, strain SAP30, stronger effect = lower value 1 | S. cerevisiae deletion strains, locus YMR307W, strain GAS1, stronger effect = lower value 1.07 | S. cerevisiae deletion strains, locus YNL067W, strain RPL9B, stronger effect = lower value 1.02 | S. cerevisiae deletion strains, locus YNL071W, strain lat1, stronger effect = lower value 0.998 | S. cerevisiae deletion strains, locus YNL128W, strain TEP1, stronger effect = lower value 1.02 | S. cerevisiae deletion strains, locus YNL153C, strain GIM3, stronger effect = lower value 1.01 | S. cerevisiae deletion strains, locus YNL183C, strain NPR1, stronger effect = lower value 0.953 | S. cerevisiae deletion strains, locus YNL209W, strain ssb2, stronger effect = lower value 0.973 | S. cerevisiae deletion strains, locus YNL233W, strain BNI4, stronger effect = lower value 1.01 | S. cerevisiae deletion strains, locus YNL250W, strain rad50, stronger effect = lower value 1.07 | S. cerevisiae deletion strains, locus YNL271C, strain bni1, stronger effect = lower value 1.04 | S. cerevisiae deletion strains, locus YNL298W, strain CLA4, stronger effect = lower value 1.06 | S. cerevisiae deletion strains, locus YNL307C, strain MCK1, stronger effect = lower value 1.05 | S. cerevisiae deletion strains, locus YNL322C, strain KRE1 (second series), stronger effect = lower value 0.974 | S. cerevisiae deletion strains, locus YNL322C, strain KRE1, stronger effect = lower value 1.01 | S. cerevisiae deletion strains, locus YNR049C, strain mso1, stronger effect = lower value 0.977 | S. cerevisiae deletion strains, locus YNR052C, strain pop2, stronger effect = lower value 1.05 | S. cerevisiae deletion strains, locus YOL006C, strain TOP1, stronger effect = lower value 1.07 | S. cerevisiae deletion strains, locus YOL012C, strain htz1 1.17 | S. cerevisiae deletion strains, locus YOL147C, strain pex11, stronger effect = lower value 1.04 | S. cerevisiae deletion strains, locus YOR001W, strain rrp6, stronger effect = lower value 0.945 | S. cerevisiae deletion strains, locus YOR061W, strain CKA2, stronger effect = lower value 1.01 | S. cerevisiae deletion strains, locus YOR069W, strain VPS5, stronger effect = lower value 1.01 | S. cerevisiae deletion strains, locus YOR070C, strain gyp1, stronger effect = lower value 0.989 | S. cerevisiae deletion strains, locus YOR080W, strain dia2, stronger effect = lower value 0.973 | S. cerevisiae deletion strains, locus YOR083W, strain WHI5, stronger effect = lower value 0.976 | S. cerevisiae deletion strains, locus YOR106W, strain vam3, stronger effect = lower value 0.903 | S. cerevisiae deletion strains, locus YOR136W, strain idh2, stronger effect = lower value 1.04 | S. cerevisiae deletion strains, locus YOR144C, strain elg1, stronger effect = lower value 1.04 | S. cerevisiae deletion strains, locus YOR184W, strain ser1, stronger effect = lower value 1.07 | S. cerevisiae deletion strains, locus YOR231W, strain MKK1, stronger effect = lower value 1.01 | S. cerevisiae deletion strains, locus YOR265W, strain rbl2, stronger effect = lower value 0.974 | S. cerevisiae deletion strains, locus YOR270C, strain vph1, stronger effect = lower value 0.902 | S. cerevisiae deletion strains, locus YOR290C, strain snf2, stronger effect = lower value 0.998 | S. cerevisiae deletion strains, locus YOR316C, strain cot1, stronger effect = lower value 1.03 | S. cerevisiae deletion strains, locus YPL051W, strain arl3, stronger effect = lower value 0.977 | S. cerevisiae deletion strains, locus YPL055C, strain LGE1, stronger effect = lower value 1.04 | S. cerevisiae deletion strains, locus YPL078C, strain atp4, stronger effect = lower value 0.943 | S. cerevisiae deletion strains, locus YPL106C, strain sse1, stronger effect = lower value 0.976 | S. cerevisiae deletion strains, locus YPL240C, strain hsp82, stronger effect = lower value 0.972 | S. cerevisiae deletion strains, locus YPL241C, strain CIN2, stronger effect = lower value 1.01 | S. cerevisiae deletion strains, locus YPL256C, strain CLN2, stronger effect = lower value 0.991 | S. cerevisiae deletion strains, locus YPR119W, strain clb2, stronger effect = lower value 1.03 | S. cerevisiae deletion strains, locus YPR141C, strain kar3, stronger effect = lower value 1.06 | S. cerevisiae deletion strains, locus YPR163C, strain tif3, stronger effect = lower value 1.05 | S. cerevisiae deletion strains, locus YPR167C, strain met16, stronger effect = lower value 1.04 | S. cerevisiae deletion strains, strain wtn01, stronger effect = lower value 1.03 | S. cerevisiae strains, strain wild type, stronger effect = lower value 1.01
